Bioassay records deposited in PubChem BioAssay by National Center for Advancing Translational Sciences (NCATS).
A selection: hits, their analogues and other compounds. The true share with any hit is near 6.3%.
RORg inh: qHTS for inhibitors of ROR gamma transcriptional activity; actives 5.4% (n = 310,000); Nuclear receptor ROR-gamma (Mus musculus), P51450; Drosophila S2 Gal4-RORgamma UAS-luciferase reporter, 20 h; Potency, µM (series often up to 53.6 µM), most hits filed as inhibitors; AID 2551, 2010; note: nearly all actives have a fitted effect of over 60% in size
Target sequence (P51450 whole entry, looked up, the tested form may be a part): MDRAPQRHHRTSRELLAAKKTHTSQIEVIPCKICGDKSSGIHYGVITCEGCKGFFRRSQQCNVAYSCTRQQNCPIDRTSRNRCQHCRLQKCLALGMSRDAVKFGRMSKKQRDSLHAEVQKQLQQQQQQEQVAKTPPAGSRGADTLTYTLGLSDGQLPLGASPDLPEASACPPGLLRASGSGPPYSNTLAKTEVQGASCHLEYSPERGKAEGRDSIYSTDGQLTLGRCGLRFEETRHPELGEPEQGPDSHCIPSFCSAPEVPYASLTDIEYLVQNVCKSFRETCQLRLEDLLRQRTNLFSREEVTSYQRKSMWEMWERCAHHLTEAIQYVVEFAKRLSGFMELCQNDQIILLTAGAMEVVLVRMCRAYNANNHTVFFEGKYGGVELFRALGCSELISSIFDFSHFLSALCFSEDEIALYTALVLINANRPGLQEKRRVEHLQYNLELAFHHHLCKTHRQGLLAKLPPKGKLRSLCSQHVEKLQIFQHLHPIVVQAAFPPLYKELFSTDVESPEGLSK
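Read-out: Photinus luciferase luminescence; inhibitors lower reporter signal. Insect Schneider cells with Gal4-ROR gamma fusion under metallothionein promoter, UAS reporter; 700 uM final copper sulfate induction, 20 hr, ambient temperature.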
Gal4-VP16 FLuc: VP16 counterscreen qHTS for inhibitors of ROR gamma transcriptional activity. Drosophila S2 Gal4-VP16 UAS-luciferase, luminescence, 20 h. Potency, µM (highest dose often 53.6 µM), usual class: inhibitors. actives 3.5% (n = 310,000). AID 2546, 2010;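 note: Gal4-VP16 expression switched on by copper sulfate through the metallothionein promoter; nearly all actives have a fitted effect of over 50% in size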
ATXN2 expr inh: Primary qHTS for Inhibitors of ATXN expression; AID 1745845, 2022; Potency, µM (titrated, usually from 57 µM), usual class: inhibitors; actives 0.72% (n = 360,000); HEK-293 ATXN2-luciferase reporter, luminescence, 24 h; note: nearly all actives have a fitted effect of over 55% in size
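ATXN2-luciferase reporter cells (luciferase flanked by upstream and downstream ATXN2 gene portions) were treated 24 h at 37 °C with compounds at up to 57 uM. SteadyGlo luminescence gave expression; GF-AFC fluorescence gave viability.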
ATXN viability: Viability Counterscreen for Primary qHTS for Inhibitors of ATXN expression. S2 cells (HEK-293 line with an ATXN2-luciferase reporter) viability, CellTiter-Fluor protease fluorescence, 24 h. Potency, µM (series often up to 56.7 µM), most hits filed as cytotoxic. actives 0.49% (n = 400,000). AID 651635, 2014; note: nearly all actives have a fitted effect of over 40% in size
TGFb SMAD3 inh: qHTS for Inhibitors of TGF-b. actives 1.2% (n = 410,000). Potency, µM (doses to about 46.1 µM), usual class: inhibitors. HepG2 CAGA-GFP TGF-b/SMAD3 reporter, GFP fluorescence, 18 h; TGF-beta stimulated, 500 pg/mL final; note: nearly all actives have a fitted effect of over 65% in size
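Per well, imaged GFP fluorescence of HEPG2 CAGA-GFP cells gives the signal; cells get compound, then TGF-beta (500 pg/mL final), 18 h at 37 degrees C; %Activity versus -TGF-beta and +DMSO controls.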
HepG2 tox: qHTS for Inhibitors of TGF-b: Cytotox Counterscreen | HepG2 CAGA-GFP viability, ATP luminescence, 18 h | AID 588856, 2011 | actives 0.76% (n = 410,000) | Potency, µM (titrated, usually from 46.1 µM), usual class: cytotoxic
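HepG2 CAGA-GFP cells (1000/well, DMEM with 1% FBS) received compound, then TGF-beta at 500 pg/mL final, and were incubated 18 hours at 37 degrees C. Viability was read by CellTiter-Glo luminescence. Media-only wells were set as complete cell-killing and DMSO as no toxicity.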
Hits are given with their value; - = inactive; ? = inconclusive; . = no result shown; [ ] = dose if it differs, or a comment. Calls come from the whole dose curve; as a rule, active = well fitted curve in the direction sought with a large enough effect; inconclusive = small, poorly fitted or top-dose-only effect, or another doubt; inactive = no such curve, though single readings can be large; an effect the other way counts as inactive or inconclusive.

SMILES	RORg inh	Gal4-VP16 FLuc	ATXN2 expr inh	ATXN viability	TGFb SMAD3 inh	HepG2 tox
Clc1ccc(C2CC(c3cccs3)n3ncnc3N2)c(Cl)c1 (stereo not drawn)	11µM	?	-	-	-	-
O=C(NCc1ccco1)c1cccc(Nc2nc3ccc(Br)cc3[nH]2)c1	-	?	-	-	?	-
CC(=O)Nc1ccc(-c2nnc(SCC(=O)c3ccc([N+](=O)[O-])cc3)o2)cc1	.	.	-	-	-	-
Cc1ccc(O)c(/C=N/NC(=O)CN2CCCC2)c1	12.6µM	?	.	?	-	-
Cc1ccc(C(C)C)cc1S(=O)(=O)NCc1ccccn1	14µM	?	.	-	-	-
Cc1cc(C(Br)(Br)Br)nc2ccccc12	.	.	.	.	?	11µM
CCOC(=O)C1=C(CSc2nc(C)ccc2C#N)OC(N)=C(C#N)C1c1cccc(OC)c1OC (stereo not drawn)	20µM	?	-	-	-	-
Cc1c(C(=O)N(C)Cc2ccccc2)sc2nc(-c3ccc(F)cc3)cn12	.	.	.	.	13µM	-
C=C(N(C)C)[C@]1(C)C[C@H]1[C@H](NC(=O)CNC(=O)OCc1ccccc1)c1ccccc1	-	-	.	.	.	.
CO[C@@H]1/C=C\CC(=O)N[C@@H](C)C(=O)OC[C@@H](OC)[C@H](C)/C=C\CC(=O)OC[C@H]1C	-[10 µM]	-[10 µM]	.	.	.	.
Cc1ccc(C)c(Cn2c(=O)cc(C)c3c(C)nn(C)c32)c1	.	.	-	-	-	-
COCCN(C)Cc1cn(-c2ccc(F)cc2F)nc1-c1ccccc1C	6.3µM	?	-	-	-	-
COc1ccc(Nc2nnc(SCC3CCCCO3)s2)cc1 (stereo not drawn)	-	-	-	-	-	-
C=C(C(=O)c1ccccc1)C(C(=C)C(=O)c1ccccc1)c1ccc(OC)cc1	-	-	.	?	?	-
CCc1cc(-c2oncc2-c2ccc(OC)cc2)c(O)cc1OC	?	14µM	.	.	.	.
CCN(CC)C(=O)C1=C(C)N(CCC2=CCCCC2)C(=O)C(CC(=O)NCc2ccco2)C1 (stereo not drawn)	.	.	-	-	-	-
CCCN(CCC)c1ccc(/C=C/c2sc3ccccc3[n+]2CCCCI)cc1	.	.	.	.	6.31µM	14.1µM
CC(=O)Oc1ccc(N(C(C)=O)S(=O)(=O)c2ccc(C)cc2)c2ccccc12	.	.	27µM	?	-	-
O=C(NCC1CCCCC1)c1ccc(F)cc1Cl	-	-	-	-	-	-
O=C(Cc1csc(Nc2nc(=S)[nH]c3ccccc23)n1)NCc1ccccc1Cl	-	-	?	?	-	-
COc1cc2c(NC3CCN(C)CC3)nc(N3CCCN(C)CC3)nc2cc1OCCCCN(C)C	.	.	.	.	?	-
COc1ccc(/C=C2\C(=O)NC(=S)N2C(=O)c2ccc(C)cc2)cc1	22µM	?	-	-	-	-
CC1=NN(C(=O)c2ccccc2C)C(O)(c2ccc(Cl)cc2)C1 (stereo not drawn)	6.31µM	7.94µM	-	-	-	-
COC(=O)N/N=C/c1cc([N+](=O)[O-])cc(Br)c1O	11µM	?	?	-	-	-
Cc1ccc(OCCSc2ncnc3sc(C)c(C)c23)cc1C	11.2µM	-	-	-	-	-
Cc1ccc(S(=O)(=O)N2CCC(c3nnc(-c4cccc(C)c4)o3)CC2)cc1	.	.	5.6µM	7.9µM	?	-
CN1CCN(NC(=O)c2ccc(COc3ccccc3Br)o2)CC1	-	-	-	-	-	-
Cc1ccc(C)c(NC(=O)c2nc(S(=O)(=O)Cc3ccc(F)cc3)ncc2Cl)c1	.	.	.	.	3.55µM	3.55µM
